Laboratory results taken from PubChem BioAssay (Tox21).
Records with an inconclusive call do not appear. Values without a mark were called inactive. Activity calls are given as the source filed them. Unless noted, the call rests on the fitted dose curve.

These compounds were tested against Progesterone receptor (Homo sapiens) (UniProt P06401) (assay: qHTS assay to identify small molecule agonists of the progesterone receptor (PR) signaling pathway (AID 1346784; further: nearly all actives have a fitted effect of over 30% in size)). Conditions: PR-UAS-bla HEK293T, beta-lactamase FRET ratio, 16 h; series mostly up to 92.4 µM; activation: at the top concentration.
Sequence of Progesterone receptor (Homo sapiens) (P06401 whole entry, looked up): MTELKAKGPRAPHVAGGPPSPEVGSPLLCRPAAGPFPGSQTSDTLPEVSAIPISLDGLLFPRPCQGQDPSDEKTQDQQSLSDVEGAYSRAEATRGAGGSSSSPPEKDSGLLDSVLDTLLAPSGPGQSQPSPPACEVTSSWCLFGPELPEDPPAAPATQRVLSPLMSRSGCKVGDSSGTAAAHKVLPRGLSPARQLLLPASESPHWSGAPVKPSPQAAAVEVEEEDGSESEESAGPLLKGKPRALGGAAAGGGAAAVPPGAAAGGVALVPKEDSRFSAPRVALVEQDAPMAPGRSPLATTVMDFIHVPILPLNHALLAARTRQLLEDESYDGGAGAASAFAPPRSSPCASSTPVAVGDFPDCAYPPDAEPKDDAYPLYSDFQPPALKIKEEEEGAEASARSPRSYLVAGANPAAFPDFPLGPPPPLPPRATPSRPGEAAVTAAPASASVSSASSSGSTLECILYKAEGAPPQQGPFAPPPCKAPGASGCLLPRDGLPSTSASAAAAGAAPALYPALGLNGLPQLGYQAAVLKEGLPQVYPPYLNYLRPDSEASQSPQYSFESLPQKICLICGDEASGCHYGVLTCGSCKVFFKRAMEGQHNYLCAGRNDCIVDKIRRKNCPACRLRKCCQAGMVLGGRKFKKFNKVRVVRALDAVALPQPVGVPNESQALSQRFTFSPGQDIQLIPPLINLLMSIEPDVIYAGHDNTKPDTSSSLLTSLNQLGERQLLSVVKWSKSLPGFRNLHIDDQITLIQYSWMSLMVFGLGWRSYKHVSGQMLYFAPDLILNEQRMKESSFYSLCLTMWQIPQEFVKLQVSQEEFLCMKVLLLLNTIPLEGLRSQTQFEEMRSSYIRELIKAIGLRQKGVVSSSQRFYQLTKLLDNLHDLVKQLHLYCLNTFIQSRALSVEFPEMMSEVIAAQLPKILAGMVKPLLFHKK
Method in brief: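 Beta-lactamase reporter read-out: after 16 hr compound treatment at 37C and a further 2 hr at room temperature with LiveBLAzer B/G FRET substrate, fluorescence was measured in PR-UAS-bla HEK 293T cells grown in 2% charcoal-stripped serum.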
On the % scale 0 is the no-effect control and ±100 the full control effect.

| Structure (SMILES) | activation |
| --- | --- |
| OCC1CC2CC1C1CCC(CO)C21 (stereo not drawn) | -5.08% |
| CC(=O)/C(C)=C/C1C(C)=CCCC1(C)C (stereo not drawn) | -3.61% |
| CC(=O)O[C@@H]1C(=O)O[C@@H]2[C@H]1OC(=O)[C@@H]2OC(C)=O | 2.84% [at 42.5 µM] |
| CC(C)NCC(O)COc1ccc(CC(N)=O)cc1 (stereo not drawn) | -0.122% |
| CC(C)(C)C(=O)OCOP(=O)(COCCn1cnc2c(N)ncnc21)OCOC(=O)C(C)(C)C | -4.62% [at 42.5 µM] |
| CCC(C)N(C)C(=O)c1cc2ccccc2c(-c2ccccc2Cl)n1 (stereo not drawn) | -0.421% [at 42.5 µM] |
| CCCCOc1ccc(CC(=O)NO)cc1 | -5.77% [at 42.5 µM] |
| C=CC(=O)OCC(C)OCC(C)OCC(C)OC(=O)C=C (stereo not drawn) | -12.6% |
| O=c1[nH]cnc2ccccc12 | 0.549% |
| CCOC(=O)C1=C(C)NC(C)=C(C(=O)OC)C1c1cccc([N+](=O)[O-])c1 (stereo not drawn) | -1.5% [at 42.5 µM] |
| CC(C)(C)c1cc(O)c(C(C)(C)C)cc1O | 4.46% |
| CN(C(=O)CCCOc1ccc2[nH]c(=O)ccc2c1)C1CCCCC1 | 6.43% [at 42.5 µM] |
| O=C(CCN1CCN2CCCC2C1)N1c2ccccc2Sc2ccc(Cl)cc21 (stereo not drawn) | -2.53% [at 19 µM] |
| CCc1nn(C2CCCCC2)c2cc(C3(C#N)CCC(C(=O)O)CC3)ccc12 (stereo not drawn) | 4.06% |
| CCOc1ccc2[nH]cc(C(=O)NCc3ccccc3)c(=O)c2n1 | 2.91% |
| CCCCc1cc2ccccc2c(OCCN(C)C)n1 | -1.43% [at 42.5 µM] |
| CCCCC(CC)COCCCN (stereo not drawn) | 1.33% |
| Oc1ccc2c(c1)OCO2 | -7.84% |
| SC1CCCC1 | -0.438% |
| Cc1cc(O)ccc1N | -0.161% |

What follows are compounds tested against Progesterone receptor (Homo sapiens) (UniProt P06401) (assay: qHTS assay to identify small molecule antagonists of the progesterone receptor (PR) signaling pathway (AID 1346795; active means well fitted inhibition curve with a large enough effect in the signal ratio in the repeat runs, not every such curve was filed as active; the % refers to the signal ratio; further: potency means the concentration at half of the fitted maximal effect)). Conditions: PR-UAS-bla HEK293T, beta-lactamase FRET ratio, 16 h; series mostly up to 92.4 µM; activity change, negative = inhibition: at the top concentration.
Method in brief: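 Read-out is fluorescence from the LiveBLAzer B/G FRET substrate, cleaved by a UAS-controlled beta-lactamase in PR-UAS-bla HEK293T cells after 16 hr exposure to compound plus 1 nM promegestone (final), followed by 2 hr at room temperature.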

| Structure (SMILES) | activity change, negative = inhibition | Potency |
| --- | --- | --- |
| CC(=O)N(CC(=O)N(C)C)c1ccccc1 | 9.24% [at 42.5 µM] | – |
| COC(=O)C(C)=O | 3.03% | – |
| Cc1c(Cn2ccnc2)c2ccccc2n1CCC(=O)O | 7.11% [at 42.5 µM] | – |
| Oc1ccc(C(O)CNCCCCCCNCC(O)c2ccc(O)c(O)c2)cc1O (stereo not drawn) | 9.32% [at 42.5 µM] | – |
| CC[C@@H]1C[C@H](N(Cc2cc(C(F)(F)F)cc(C(F)(F)F)c2)C(C)=O)c2cc(C(F)(F)F)ccc2N1C(=O)OC(C)C | 1.06% | – |
| CCCCCOC(=O)c1ccc(O)cc1 | – | 27.6 µM (active) |
| CC(C)c1ccc2c(C(C)C)cc(C(C)C)c(S(=O)(=O)O)c2c1 | -0.0944% | – |
| CC1(C)CCC(C)(C)c2cc(NC(=O)c3ccc(C(=O)O)cc3)ccc21 | – | 16.8 µM (active) |
| O=C(/C=C/c1ccc(O)c(O)c1)O[C@@H]1C[C@](O)(C(=O)O)C[C@@H](O)[C@H]1O | 0.675% | – |
| CCOc1nc2cccc(C(=O)O)c2n1Cc1ccc(-c2ccccc2-c2nn[nH]n2)cc1 | 9.46% [at 42.5 µM] | – |
| CCCCCCCCCCCCC(=O)O | -2% | – |
| CCCCC(CC)(CO)CO | 1.52% | – |
| Cc1ccc(C(=O)C(C)CN2CCCCC2)cc1 (stereo not drawn) | -1.86% [at 42.5 µM] | – |
